Broadly, the inhibition is the drop in the measured response relative to a control, in per cent.

This note sets out measurements from ChEMBL document CHEMBL3433997, “St. Jude Leishmania screening dataset” (2016).

Values joined by “and” are separate entries in the source; they are usually repeats but may differ in a detail not shown here. Equal entries are not always repeated.

Assay type in all cases: functional
Assay [1] has as its target Solute carrier family 2, facilitated glucose transporter member 1 (Homo sapiens) (UniProt P11166). Nature of the assay: ST_JUDE_LEISH: Cytotoxicity at 2uM final concentration against transgenic Leishmania Mexicana promastigotes LmGLUT1 that are glucose transport deficient and complemented with the human glucose transporter GLUT1. Activity is measured by DNA content using SYBR green in vitro.

The target in assay [2] is Hexose transporter 1 (Plasmodium falciparum) (UniProt O97467). Description: ST_JUDE_LEISH: Cytotoxicity at 2uM final concentration against transgenic Leishmania Mexicana promastigotes LmPfHT that are glucose transport deficient and complemented with the Plasmodium falciparum hexose transporter. Activity is measured by DNA content using SYBR green in vitro.
The target in assay [3] is Glucose transporter (Leishmania mexicana) (UniProt O61059). Description: ST_JUDE_LEISH: Cytotoxicity at 2uM final concentration against transgenic Leishmania Mexicana promastigotes LmGT2 that are glucose transport deficient and complemented with the L. Mexicana glucose transporter 2. Activity is measured by DNA content using SYBR green in vitro.

Chain of Solute carrier family 2, facilitated glucose transporter member 1 (Homo sapiens) (P11166 whole entry): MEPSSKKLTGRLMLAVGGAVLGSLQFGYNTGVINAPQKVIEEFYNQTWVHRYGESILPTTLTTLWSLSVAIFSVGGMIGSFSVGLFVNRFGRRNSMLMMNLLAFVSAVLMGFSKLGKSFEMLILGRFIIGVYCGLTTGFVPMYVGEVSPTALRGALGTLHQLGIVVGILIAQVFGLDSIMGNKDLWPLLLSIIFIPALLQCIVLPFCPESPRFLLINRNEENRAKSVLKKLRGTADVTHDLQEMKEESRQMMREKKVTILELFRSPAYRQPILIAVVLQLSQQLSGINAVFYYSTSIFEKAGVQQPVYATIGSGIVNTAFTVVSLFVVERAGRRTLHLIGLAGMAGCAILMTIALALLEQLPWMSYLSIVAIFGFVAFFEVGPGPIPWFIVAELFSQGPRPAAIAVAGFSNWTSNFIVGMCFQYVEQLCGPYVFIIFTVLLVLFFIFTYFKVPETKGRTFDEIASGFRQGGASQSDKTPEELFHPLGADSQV

With `COc1cc2nc(N3CCC(CNC(=O)c4ccc(-c5ccc(C(=O)N(C)C)cc5C)cc4)CC3)nc(N3CCN(C)CC3)c2cc1OC`, the inhibition is -0.31% in assay [1], 0.88% in assay [2] and 1.23% in assay [3].
Regarding `N#Cc1ccc(N2CCN(Cc3ccc(-c4ccc(-c5nc6cc(F)ccc6[nH]5)s4)cc3)CC2)nc1`, the inhibition is 6.42% in assay [1], 5.07% in assay [2] and 4.78% in assay [3].
The like results for `COc1ccc(NC(=O)[C@H](CC(C)C)Nc2cc(C)nc(NCc3cccc(C)c3)n2)cc1` were, in that order, 9.89%, 9.82% and 7.22%.
The like results for `CCCCNCc1cc(Cl)c2ccccc2c1O` were, in that order, 7.17%, 7.57% and 6.58%.
Taken in the same sequence, the figures for `N=C(NCCc1ccc(Cl)cc1)c1ccc(Cl)c(Cl)c1` were 2%, 2.64% and 1.15%.
For `Cc1cc2nc(-c3cc(Br)ccc3O)c(-c3cc(Br)ccc3O)nc2cc1C`, the inhibition in assay [1] was -1.26%; in assay [2] it was -1.38%; in assay [3], -1.13%.
The like results for `CNC(=O)c1cc(Nc2nnc(-c3ccc(C)c(S(=O)(=O)NC4CCCCC4)c3)c3ccccc23)ccc1OC` were, in that order, 4%, 3.11% and 4.93%.
Taken in the same sequence, the figures for `COc1cccc(-c2[nH]c3ccccc3c2CN2CCC(c3c(C)cccc3C)CC2)c1` were 2.03%, 2.95% and -1.74%.
With `N#Cc1ccc2c(c1)CN(CC[C@H]1CC[C@H](NC(=O)/C=C/c3c[nH]c4ccccc34)CC1)CC2`, the inhibition in assay [1] was 7.48% and 1.99%; in assay [2] it was 6.9% and 1.06%; in assay [3] it was 5.69% and -2.35%.
Take `Oc1ccc2ccccc2c1C=NNc1nc(=Nc2ccccc2)[nH]c(=Nc2ccccc2)[nH]1`: the inhibition in assay [1] came to 3.37%; in assay [2], 3.44%; in assay [3] it was 2.92%.
Taken in the same sequence, the figures for `COc1c(F)ccc2ncc(Cl)c(CCN3CCC(NCc4ccc5c(n4)NC(=O)CS5)CC3)c12` were 6.45%, 6.77% and -2.91%.
The like results for `CC(CN(C)C)C(=O)Nc1ccc(-c2csc(-c3nc4ccccc4[nH]3)c2)cc1` (stereo not drawn) were, in that order, 0.09%, 3.49% and 3.09%.
Taken in the same sequence, the figures for `COc1ccc2ccccc2c1C=NN=c1cc(C)[nH]c2c(C)cccc12` were 1.52%, 1.8% and 3.6%.
Turning to `Cc1sc(NC(=O)Cc2cccc(C(F)(F)F)c2)nc1-c1cccc(Cl)c1`, the inhibition in assay [1] was determined as 9.6%; in assay [2], 8.91%; in assay [3] it was 8.34%.
The like results for `CN1CCC(NCc2cccc(-c3ccc(S(=O)(=O)NCCc4ccccn4)c(F)c3)c2)CC1` were, in that order, 1.22%, 0.03% and 0.94%.
The like results for `Cc1cc(N[C@@H](Cc2ccccc2)C(=O)NCCOc2ccccc2)nc(NCc2ccccc2C)n1` were, in that order, 7.28%, 7.01% and 4.21%.
The like results for `Cc1cc(C)n(Cc2ccc(C(=O)NCC3CCCCC3)cc2)n1` were, in that order, 4.03%, 2.07% and 2.61%.
Regarding `COc1ccccc1CCC(C)(C)NC(=O)CC(CCc1ccccc1)Nc1ccc(C#N)c2ccccc12` (stereo not drawn), the inhibition in assay [1] is -0.97%; in assay [2], -0.79%; in assay [3], -3.34%.
Taken in the same sequence, the figures for `CCOc1c(OC)ccc2c1CCN(CCN1CCC(CNC(=O)c3ccc(-c4ccc(C(F)(F)F)cc4)cc3)CC1)C2` were -1.88%, -0.64% and 0.24%.
On to `Fc1ccc2[nH]c(-c3ccc(-c4ccc(CNCc5cnn(-c6ccccc6)n5)cc4)cc3)nc2c1`, for which the values for the inhibition in assay [1], in assay [2] and in assay [3] were 1.68%, -1.57% and -1.56%, respectively.
The like results for `O=C(NCC1CCC(C(=O)NCCc2ccc(Cl)c(Cl)c2)CC1)c1ccc(O)c(-c2ccc(Cl)c(Cl)c2)c1` (stereo not drawn) were, in that order, -0.17%, 0.8% and 1.89%.
Taken in the same sequence, the figures for `CCN(CC)CCN(Cc1ccc(-c2ccc(C(F)(F)F)cc2)cc1)C(=O)Cn1c(SCc2ccc(F)cc2)nc(=O)c2ccccc21` were 4.02%, 1.11% and 1.8%.
The like results for `CCOC(=O)c1ccc(-c2c(C(F)(F)F)noc2-c2cc(CC)c(OC)cc2O)o1` were, in that order, 3.34%, 2.22% and 1.45%.
Regarding `Cn1nc(-c2ccc(CNC3CCc4ccccc43)cc2)c2cnc(NCCCN3CCCC3)nc21` (stereo not drawn), the inhibition in assay [1] came out at 7.46%; in assay [2], 13.8%; in assay [3] it was 8.91%.
Taken in the same sequence, the figures for `O=C(CN1C(=O)CC1S(=O)(=O)Cc1ccco1)NCCCCCCc1ccc(F)cc1` (stereo not drawn) were -0.99%, 1.25% and 0.24%.
The like results for `c1nc(CCNc2nc(Nc3ccc4c(c3)OCO4)nc(NC3CCCC3)n2)c[nH]1` were, in that order, 1.6%, 2.73% and 0.99%.
Taken in the same sequence, the figures for `Nc1ccc(Oc2ccc(Cc3cnc(N)nc3N)cc2)cc1` were 3.93%, 4.16% and 3.87%.
Turning to `COc1ccc2c(NN=Cc3cccc(C)n3)ccnc2c1`, the results for the inhibition in assay [1], in assay [2] and in assay [3] were 4.32%, 5.22% and 5.4%, respectively.
Taken in the same sequence, the figures for `CCCCNS(=O)(=O)c1ccc(NC(=O)c2cc([N+](=O)[O-])ccc2Cl)cc1` were 2.21%, 0.49% and -1.07%.
Taken in the same sequence, the figures for `O=C1c2ccccc2CN1CCCN1CCC(Oc2ccc(F)cc2)CC1` were -2.87%, -2.18% and -3.86%.
The like results for `O=C1c2ccccc2-n2c1nc1ccccc1c2=O` were, in that order, -2.52%, -2.55% and -3.28%.
As for `CN(C)Cc1cccc(-c2ccc(NC(=O)c3ccc4c(=O)n(CC5CCCO5)cnc4c3)cc2)c1` (stereo not drawn), the inhibition in assay [1] is 38.5%; in assay [2], 22.4%; in assay [3] it was 14.5%.
The like results for `CC(=O)Nc1ccc(C(=O)Nc2cccc(-c3cccc(-c4nc5cccc(C)c5[nH]4)c3)c2)cn1` were, in that order, 4.29%, 3.64% and 1.41%.
Taken in the same sequence, the figures for `CC(=O)Nc1ncc(C(=O)Nc2cccc(-c3cccc(-c4nc5cccc(C)c5[nH]4)c3)c2)s1` were 3.02%, 2.86% and 2.45%.
Taken in the same sequence, the figures for `COc1ccc(-c2ccc(CNC(=O)c3ccc(Cl)cc3)c(F)c2)cc1CN1CCCN(C)CC1` were 3.27%, 0.3% and 1.71%.
With `O=C(Nc1cccc(CN2CCCN(Cc3ccccc3)CC2)c1)c1ccc(Cl)c(Cl)c1`, the inhibition was 4.45% in assay [1], 3.88% in assay [2] and -5.96% in assay [3].
The like results for `CN1CCN(CCc2ccc3nc(-c4csc(Cc5cc(Cl)ccc5OCc5ccccc5)n4)[nH]c3c2)CC1` were, in that order, 0.84%, 2.08% and -1.4%.
With `Cc1ccc2nc3ccccc3c(NCCN3CCN(C)CC3)c2c1`, the values for the inhibition in assay [1], in assay [2] and in assay [3] were 39.1%, 50.6% and 21.1%, respectively.
The like results for `Cn1c(N)c(N=O)c(=O)[nH]c1=O` were, in that order, 1.53%, 0.51% and 1.58%.
The like results for `O=C(c1cc2ccccc2o1)N1CCc2cc3nccc(N4CCN5CCC[C@H]5C4)c3cc21` were, in that order, 3.95%, 4.36% and 6.35%.
The like results for `COc1cc(NC(=O)CCCCCCCN2CCN(C)CC2)c2ncccc2c1` were, in that order, 5.39%, 3.78% and 1.09%.
Consider `COc1cccc2c(NN=Cc3cccc(Cl)c3)cc(C)nc12`, for which the inhibition is -0.65% in assay [1], 0.14% in assay [2] and 1.05% in assay [3].
The like results for `O=C(Nc1ccc(OC2CCN(Cc3ccsc3)C2)c(Cl)c1)c1ccc(F)cc1` (stereo not drawn) were, in that order, 0.29%, 0.51% and 0.32%.
Regarding `COc1ccc(C2CC(=O)C3=C(C2)NC(C)=C(C(=O)OC2CCCC2)C3c2cccc(O)c2)cc1` (stereo not drawn), the inhibition in assay [1] is 0.09%; in assay [2], 0.95%; in assay [3] it was -0.53%.
Taken in the same sequence, the figures for `CCCC(C)Nc1nc(C)cc(NCCC(=O)Nc2ccc(OC)cc2)n1` (stereo not drawn) were 1.95%, 0.08% and -0.58%.
Taken in the same sequence, the figures for `C=CCn1c(Cc2ccccc2)nnc1Sc1ccc(C#N)c([N+](=O)[O-])c1` were 3.36%, 3.11% and 2.02%.
